Screens deposited in PubChem BioAssay by National Center for Advancing Translational Sciences (NCATS).
VDR inh: blocks the human vitamin D receptor; VDR-SRC2-3 peptide fluorescence polarization, 2 h; Potency, µM, for inactives: max response, negative = inhibition, most hits filed as inhibitors; actives 0.93% (n = 400,000); AID 504847
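After 23 nl compound addition and a short centrifugation, plates sat for 2 hours at ambient temperature; polarization of fluorescence then indicated loss of VDR binding to peptide SRC2-3.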
Sfp PPTase inh: inhibitors of Bacillus subtilis Sfp phosphopantetheinyl transferase. Q9F4F7. Biochemical Sfp PPTase activity, qHTS. AID 1490. Potency, µM, for inactives: largest response in the series, negative = inhibition, most hits filed as inhibitors. actives 3.5% (n = 310,000);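 further: the enzyme is Sfp with the accession as filed and its product quenches rhodamine fluorescence; 0% = enzyme reaction without inhibitor and -100% = no enzyme wells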
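Buffer: 50 mM Hepes-Na pH 7.6, 10 mM MgCl2, 0.01% Nonidet P-40, 0.01% BSA. Enzyme 15 nM, pre-exposed to compound 15 min; substrates then added and fluorescence change tracked over 30 min.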
12-LOX inh: inhibitors of human 12S-lipoxygenase ALOX12; P18054; purified 12hLO, xylenol orange hydroperoxide absorbance; Potency, µM (series often up to 108 µM), for inactives: top-dose activity change, negative = inhibition, most hits filed as inhibitors; actives 1.1% (n = 580,000)
Target sequence (P18054 whole entry, looked up): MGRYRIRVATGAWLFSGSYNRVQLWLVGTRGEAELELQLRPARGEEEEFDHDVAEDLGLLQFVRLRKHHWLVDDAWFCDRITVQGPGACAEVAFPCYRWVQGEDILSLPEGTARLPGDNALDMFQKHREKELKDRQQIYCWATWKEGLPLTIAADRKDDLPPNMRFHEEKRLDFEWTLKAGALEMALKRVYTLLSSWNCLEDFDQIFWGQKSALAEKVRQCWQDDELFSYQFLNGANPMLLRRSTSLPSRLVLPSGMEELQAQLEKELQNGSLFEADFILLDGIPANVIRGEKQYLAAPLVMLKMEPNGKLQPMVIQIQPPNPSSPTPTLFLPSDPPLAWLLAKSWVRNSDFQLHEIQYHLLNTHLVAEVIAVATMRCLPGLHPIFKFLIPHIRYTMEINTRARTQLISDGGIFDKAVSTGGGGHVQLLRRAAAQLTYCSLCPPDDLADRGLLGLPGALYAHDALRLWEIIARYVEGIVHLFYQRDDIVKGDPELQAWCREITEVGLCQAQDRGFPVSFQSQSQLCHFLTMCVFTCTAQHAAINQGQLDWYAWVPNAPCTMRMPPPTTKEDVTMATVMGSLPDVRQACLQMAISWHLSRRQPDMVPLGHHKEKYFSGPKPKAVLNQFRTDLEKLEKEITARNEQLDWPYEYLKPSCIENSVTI
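Hydroperoxide product was detected by ferrous iron/xylenol orange as the 573 to 405 nm absorbance ratio. Arachidonic acid at 40 uM (final) was turned over for 30 min at room temperature by 150 nM human 12hLO, pH 7.0 Hepes buffer, after 15 min compound preincubation.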
PLK1 PBD block: inhibitors of human PLK1 polo-box domain binding. P53350. Plk1 PBD binding of FITC phosphopeptide, fluorescence polarization. Potency, µM, for inactives: max response, negative = inhibition, actives largely listed as inhibitors. actives 2.8% (n = 360,000). AID 720504; further: series mostly up to about 57 µM; nearly all actives have a fitted effect of over 65% in size
Numbers without * were called inactive; ! = not active in a repeat; [ ] = dose if it differs, or a comment. This is a sample that favours compounds with a hit; in the whole collection about 4.2% have one here. The call rests on the fitted dose curve; in most records, active means well fitted curve in the direction sought with a large enough effect; inconclusive means small, poorly fitted or top-dose-only effect, or another doubt; inactive means no such curve, though single readings can be large; an effect the other way counts as inactive or inconclusive. Unless noted, on the % scale 0 is the no-effect control and ±100 the full control effect; potency means the concentration at half of the fitted maximal effect.

For CC(Oc1ccccc1)C(=O)N1CCC2(CC1)Oc1ccc(F)cc1C(=O)C21CC(c2ccccc2)=NO1 (stereo not given) the results were VDR inh inconclusive, 12-LOX inh 3.1% and PLK1 PBD block 21.2µM*.
Screening Cc1cccc(C(=O)NNC(=O)/C=C/C(=O)O)c1 returned VDR inh -12.9%, Sfp PPTase inh -5.5%, 12-LOX inh 23.0% and PLK1 PBD block -1.0%.
COc1cccc(C2C(C#N)=C(N)Oc3cc(C)n(Cc4ccco4)c(=O)c32)c1 (stereo not given) was read as VDR inh -15.6%, Sfp PPTase inh 7.94µM*, 12-LOX inh inconclusive and PLK1 PBD block -3.2%.
`O=C(C=Cc1ccccc1)c1ccc([N+](=O)[O-])cc1` gave VDR inh 10µM*, 12-LOX inh -17.0% and PLK1 PBD block -20.9%.
`CCC(=O)Nc1ccc(S(=O)(=O)NCc2ccc3c(c2)CCN3C(=O)c2ccc(C)cc2)cc1` gave VDR inh 9.1% and 12-LOX inh 0.0%.
COc1ccc(-c2cc(-c3cccs3)c(C#N)c(SCC(=O)NCc3ccco3)n2)cc1 was read as VDR inh 8.3%, Sfp PPTase inh 56.2µM* and PLK1 PBD block -6.1%.
For COc1ccccc1NC(=O)c1sc(NC(=O)c2ccco2)c(C#N)c1C the results were VDR inh -3.4%, Sfp PPTase inh 10.7%, 12-LOX inh 20.2% and PLK1 PBD block -10.6%.
For O=C1OC(/C=C/c2ccc(Cl)cc2Cl)=NC/1=C\c1cccs1 the results were VDR inh -2.3%, Sfp PPTase inh 6.2%, 12-LOX inh 35.5µM* and PLK1 PBD block -25.0%.
O=S1(=O)c2ccc(Br)cc2OC(COCc2ccccc2)CN1Cc1ccccc1 (stereo not given) was read as VDR inh inconclusive, 12-LOX inh -5.6% and PLK1 PBD block 23.8µM*.
Screening O=C(CN(CC1CCCO1)C(=O)CNS(=O)(=O)c1ccc(F)cc1)NCC1CCCO1 (stereo not given) returned VDR inh -10.3%, Sfp PPTase inh 15.2%, 12-LOX inh 0.0% and PLK1 PBD block -19.3%.
`CC(C)NC(=O)COC(=O)/C=C/c1ccco1` gave VDR inh -6.8%, Sfp PPTase inh 50.1µM*, 12-LOX inh -2.7% and PLK1 PBD block -4.1%.
`CCOC(=O)c1ccc(NS(=O)(=O)c2ccc3[nH]c(=O)[nH]c3c2)cc1` gave VDR inh -19.4%, Sfp PPTase inh 22.4µM*, 12-LOX inh inconclusive and PLK1 PBD block 11.9µM*.
Screening CC(C)CN1CC2CCC(C1)N2c1ccc(C(F)(F)F)cc1 returned 12-LOX inh 0.1%[6.33 µM].
For COc1ccc(CN2CCNC(=O)C2CC(=O)N(C)CCC2CCOCC2)c(OC)c1 (stereo not given) the results were VDR inh -5.5%, Sfp PPTase inh 3.9%, 12-LOX inh -7.6% and PLK1 PBD block -14.8%.
For Cc1ccc(S(=O)(=O)N2CC=C(C(=O)NCCC(C)C)CC2)cc1 the results were VDR inh -5.8%, Sfp PPTase inh 7.0%, 12-LOX inh 1.9% and PLK1 PBD block -2.9%.
C[C@@H]1CN([C@H](C)CO)C(=O)c2cc(Br)cnc2O[C@@H]1CN(C)C(=O)CC1CC1 was read as 12-LOX inh -6.2% and PLK1 PBD block -2.6%.
`COc1ccc(CNc2nc3c(-c4cccc(F)c4)nnn3c3ccccc23)cc1` gave VDR inh -7.1% and 12-LOX inh -31.4%.
`O=C(NCCN1CCN(Cc2ccccc2)CC1)C1c2ccccc2C(=O)N2CCc3ccccc3C12` (stereo not given) gave VDR inh -3.2%, Sfp PPTase inh 32.6%, 12-LOX inh 0.0% and PLK1 PBD block -5.1%.
Screening CCOc1ccccc1C(=O)N1CCC2(CC1)N(C)C(=O)CS2(=O)=O returned 12-LOX inh 16.0%.
For CNCCCOc1ccc(C)cc1OC the results were VDR inh -4.9%, Sfp PPTase inh 44.7µM*, 12-LOX inh inconclusive and PLK1 PBD block -10.2%.
`CCCCCCn1c(SCCN2CCOCC2)nc2c1c(=O)[nH]c(=O)n2C` gave VDR inh -15.1%, Sfp PPTase inh -6.2%, 12-LOX inh 0.0%[57.4 µM] and PLK1 PBD block -16.8%.
Screening COc1ccccc1NC1=C(Cl)C(=O)OC1OC(=O)c1ccco1 (stereo not given) returned VDR inh 4.7%, Sfp PPTase inh 11.4%, 12-LOX inh -9.1% and PLK1 PBD block -2.7%.
For COCCn1cc2c3c(cccc31)CN(C(=O)c1cc(F)ccc1Cl)CC2 the results were 12-LOX inh 25.1µM*.
Screening CNC(=O)C[C@H]1C(=O)N(Cc2ccccc2)C[C@@H]1Cc1ccccc1 returned 12-LOX inh 11.0% and PLK1 PBD block -6.7%.
`Cc1ccc(/C=N/N2CCN(Cc3ccc(Cl)cc3)CC2)o1` gave VDR inh inconclusive, Sfp PPTase inh 25.1µM*, 12-LOX inh 9.6% and PLK1 PBD block -10.2%.
For CCCCn1c(SCC(=O)NCc2ccco2)nc2ccc(N3CCOCC3)cc2c1=O the results were VDR inh -7.4%, Sfp PPTase inh 44.7µM*, 12-LOX inh -12.2% and PLK1 PBD block -15.2%.
Screening O=C(NC1CCCCC1)N1Cc2[nH]cnc2C[C@H]1c1nc(-c2ccncc2)no1 returned 12-LOX inh 12.6µM*.
`Nc1nc(SCC(=O)N2CCCC2)[nH]c(=O)c1-c1ccccc1` gave VDR inh 0.2%, Sfp PPTase inh 0.9%, 12-LOX inh 9.6% and PLK1 PBD block 6.7µM*.
`O=C(CCC1CCCC1)Nc1ccc2c(c1)-c1ccccc1C2` gave 12-LOX inh -5.0%.
`O=C(c1cccc(F)c1)n1nnc2ccccc21` gave VDR inh 5.4%, Sfp PPTase inh 14.4%, 12-LOX inh 0.0% and PLK1 PBD block inconclusive.
Screening CN1Cc2nc(OCc3ccc(F)cc3)ccc2OCC1=O returned 12-LOX inh 9.1%[176 µM].
`Cc1c(C(=O)O)c(C(=O)O)nc2ccc(N3CCOCC3)cc12` gave Sfp PPTase inh 39.8µM*.
COCCOC(=O)/C(=C\c1cc(C(C)(C)C)c(O)c(C(C)(C)C)c1)C(C)=O was read as VDR inh 35.5µM*, Sfp PPTase inh -0.1%, 12-LOX inh inconclusive and PLK1 PBD block -10.4%.
O=C(Nc1ccc(Cl)cc1)N1CCN(c2ccccc2)CC1 was read as VDR inh -8.7%, Sfp PPTase inh -10.4%, 12-LOX inh inconclusive and PLK1 PBD block 26.7µM*.
Screening COc1ccc(C(=O)NC(=S)Nc2ccc(S(=O)(=O)Nc3cc(OC)ncn3)cc2)cc1 returned VDR inh 27.7%, Sfp PPTase inh 5.4%, 12-LOX inh 10µM* and PLK1 PBD block -29.7%.
